Experimental data reported in PubChem BioAssay AID463173 (ICCB-Longwood Screening Facility, Harvard Medical School, 2010).
Out of some 52,000 compounds screened, about 4,300 (8.3%) were called active. Shown is part of a subset that was picked to be rich in actives. A number with no mark means an inactive call. Rule as the data show it: active = survival mostly below about 52% (no sharp cut-off); inactive = mostly above about 56%.

tested on: DeltatarO mutant; experiment: growth inhibition of S. aureus wild type versus tarO mutant, primary screen, teichoic acid synthesis inhibitors, RN4220, OD600 (AID 463173); settings: OD600, 18 h, stronger effect = lower value, screened at 18.75 µg/mL (by protocol)

Structure (SMILES) | survival
Cc1c(Cl)cccc1-n1ncc(C(=O)NC2CCCCC2)c1C1CCN(C(=O)OC(C)(C)C)CC1 | 94%
CC(CCc1ccccc1)NC(=O)Cn1ncc2c3ccccc3n(Cc3ccccc3F)c2c1=O (centres undefined) | 92%
CCOc1ccc(-n2c(CCC(=O)O)ccc2-c2ccc(Br)cc2)cc1 | 48% (active)
O=c1oc2ccc3ccccc3c2cc1-c1nnc(Nc2ccc(F)cc2)s1 | 78%
Cc1ccc(CNC(=O)c2nnc(Cc3ccc(Cl)cc3)o2)cc1 | 99%
COC(=O)c1ccccc1NC(=O)Cn1nc(C(F)(F)F)c2c1CCCC2 | 5% (active)
O=C1CC(c2nc3ccccc3n2CCCOc2ccccc2)CN1c1ccc(F)cc1 (centres undefined) | 97%
Cc1cccc(N2CCN(C(=O)c3cc4c(=O)n(C)c5ccccc5c4s3)CC2)c1C | 47% (active)
COc1ccc(-c2noc(CCC(=O)N(C)c3cc(Cl)ccc3OC)n2)cc1 | 26% (active)
O=C(CN(Cc1ccccc1)C(=O)Cn1nnc(-c2ccc(F)cc2)n1)NC1CCCC1 | 70%
CC(=O)Nc1ccc(NS(=O)(=O)c2cc(Br)cc3c2N(C(=O)C2CC2)CC3)cc1 | 74%
Cc1cccc(CNC(=O)c2ccc3oc(=O)n(Cc4ccccc4)c3c2)c1 | 76%
CCC(=O)Nc1ccc(Cl)c(-c2nc3ccccc3[nH]2)c1 | 49% (active)
Cc1ccccc1C(=O)Nc1ccc2nc(SCC(=O)N3CCc4ccccc43)sc2c1 | 106%
COc1ccc(-c2cn3cccnc3n2)cc1NC(=O)Cc1ccccc1 | 82%
Cc1ccc(NC(=O)Cc2ccc(NC(=O)N3CCCCc4ccccc43)cc2)cc1Cl | 93%
Cc1ccccc1OCc1ccc(-c2nc(C#N)c(N3CCCCC3)o2)o1 | 99%
CCOc1ccc(NS(=O)(=O)c2ccc3[nH]cc(C(=O)NCC4CCCO4)c(=O)c3c2)cc1 (centres undefined) | 87%
Cc1ccc(Cl)cc1NC(=O)c1ccc(NC(=O)N2CCSc3ncccc32)cc1 | 79%
Cc1ccc(-c2nc3sc(CCNC(=O)c4ccc(F)c(F)c4)c(C)n3n2)cc1 | 76%
Cc1ccc(-n2nnc(-c3nc(-c4cccs4)no3)c2N)c(C)c1 | 101%
Cc1ccc(C(=O)NC2(C(F)(F)F)C(=O)Nc3c2c(=O)[nH]c(=O)n3CCc2ccccc2)cc1 (centres undefined) | 74%
O=C(CNS(=O)(=O)c1cccs1)N1CCN(c2ccccc2F)CC1 | 51%
COC(=O)c1ccc(Oc2nc3c(c(=O)n(C)c(=O)n3C)n2C(C)C)cc1 | 85%

Structure (SMILES) | survival
O=C(Nc1ccc2nc(SCCOc3ccccc3Cl)sc2c1)c1cccs1 | 49%
COC(=O)c1ccccc1NC(=O)c1cc2c(s1)-c1ccccc1OC2 | 39% (active)
Cc1ccc2oc(-c3cc(NC(=O)/C=C/c4ccco4)ccc3Cl)nc2c1 | 40% (active)
Brc1cccc(Nc2nc3nonc3nc2NCc2ccco2)c1 | 6% (active)
CCNC(=S)Nc1cc(-c2ccc(Cl)cc2)[nH]n1 | 20% (active)
COC(=O)c1c(NC(=O)c2nc(SC)ncc2Cl)sc2c1CCCC2 | 85%
CCOc1cc(C(=O)Nc2ccc(-c3nnc4n3CCCCC4)cc2)cc(OCC)c1OCC | 69%
O=C1CC(NC2CC2)C(=O)N1c1ccccc1 (centres undefined) | 93%
O=C1/C(=C/C2=Cc3ccccc3OC2)SC(=S)N1C1CCS(=O)(=O)C1 (centres undefined) | 44% (active)
CCc1nn(CC(=O)NCc2ccccc2)c(=O)c2cccn12 | 69%
CC(C)(C)C(=O)CNS(=O)(=O)c1ccc(S(=O)(=O)NC2CCCCC2)cc1 | 79%
Cc1ccc(C)n1-c1nnc(N2CCC(C(=O)Nc3ccccc3Br)CC2)s1 | 91%
CCOc1ccc(CCNC(=O)c2cc3c(=O)n(C)c4ccccc4c3s2)cc1OCC | 56%
CCCN(CCC)C(=O)CSc1nc2ccccc2c(=O)n1Cc1ccco1 | 83%
CCOc1ccc(C(=O)N2CCC(c3ccncc3)CC2)cc1 | 94%
CN(C)CCCNc1cc(N2CCN(C3CCCCC3)CC2)c2noc3c2c1C(=O)c1ccccc1-3 | 51%
CSc1cccc(NC(=O)Nc2ccccc2OCc2cc(=O)n3cc(C)ccc3n2)c1 | 102%
COC(=O)CC1Oc2ccc(Cl)cc2-n2cc(-c3ccccc3)nc21 (centres undefined) | 63%
COc1ccc(-n2c(=O)c3ccc(C(=O)NCc4ccc(C)cc4)cc3n(CC(=O)Nc3cccc(F)c3)c2=O)cc1 | 79%
Cc1cccc(NCN2C(=O)S/C(=C/c3ccc(N(C)C)cc3)C2=O)c1 | 73%
Cc1ccc(C)c(Cn2c(=O)n(-c3ccccc3)c(=O)c3c4c(sc32)CCCC4)c1 | 120%
COc1ccc(CNC(=O)c2ccc(Cn3c(=O)c4cccn4c4cccnc43)cc2)cc1OC | 67%
COc1ccc(OCc2ccc(-c3nc(C#N)c(NCc4ccccc4)o3)o2)cc1 | 78%
COc1cc(NC(=O)CSc2ccc(-c3sc(-c4ccccc4)nc3C)nn2)cc(OC)c1 | 19% (active)

Structure (SMILES) | survival
COc1cccc(C(=O)Nc2ccccc2C(=O)OCc2cc(=O)n3c4c(sc3n2)CCCC4)c1 | 57%
CCN1CC=C2C(C1)C(c1ccc(Cl)s1)C(C#N)=C(N)C2(C#N)C#N (centres undefined) | 105%
CCc1ccc(NC(=O)c2ccc3c(O)c(S(=O)(=O)c4ccc(Cl)cc4)c(=O)[nH]c3c2)cc1 | 75%
CCc1ccccc1NC(=O)CSc1nnc(-c2ccccc2)c(-c2ccccc2)n1 | 88%
Cc1cccc(C)c1NC(=O)CN1C(=O)c2ccccc2Sc2ncccc21 | 88%
Cc1ccc(C)c(S(=O)(=O)c2nnn3c2nc(NC2CCCCC2)c2sccc23)c1 | 40%
CCN(c1ccc(C)cc1C)S(=O)(=O)c1nnc(NC(=O)c2ccccc2OC)s1 | 55%
O=S(=O)(Nc1cccc(-c2ccc(N3CCOCC3)nn2)c1)c1ccccc1C(F)(F)F | 89%
CCOC(=O)/C(C#N)=C/c1ccc(-c2ccc(C)cc2)o1 | 98%
Cc1ccc(-c2cc3nccc(-c4cc([N+](=O)[O-])ccc4O)n3n2)cc1 | 29% (active)
O=C(CN1CCN(S(=O)(=O)c2cc(Cl)ccc2Cl)CC1)Nc1cccc(F)c1 | 92%
COc1ccc(/C=C/C(=O)Nc2ccc3nc(N4CCC(C)CC4)cc(C)c3c2)cc1 | 51% (active)
CC(C)(C)OC(=O)N1CCC(c2c(C(=O)NCc3ccccn3)cnn2-c2ccccc2)CC1 | 101%
COc1cc(C(=O)Nc2ccc3oc(-c4ccccc4)nc3c2)cc(OC)c1OC | 51%
COc1ccc(-c2nc(S(=O)(=O)c3ccc(C)cc3)c(N3CCCCC3)o2)cc1 | 54%
CC(=O)N1CCN(C2=NC(=O)C(=C3CCCCC3)S2)CC1 | 75%
Cc1ccc(S(=O)(=O)c2cn(C)c3cc(N4CCN(c5ccccc5)CC4)c(F)cc3c2=O)cc1 | 95%
Cc1ccc(NC(=O)CC(C)S(=O)(=O)c2ccc3c(c2)NC(=O)CO3)cc1C (centres undefined) | 85%
COc1ccc(N2CCN(C(=O)C(CC(C)C)NS(=O)(=O)c3ccc4nc(C)sc4c3)CC2)cc1 (centres undefined) | 77%
Cc1cc(F)ccc1Nc1nc2ccccc2n2nnnc12 | 111%
CCN(CC)C(=O)c1sc(NC(=O)C2c3ccccc3Oc3ccccc32)c(C(=O)OC(C)C)c1C | 30% (active)
Cc1ccc2c(c1)c(=O)c1ccccc1n2CCCC(=O)Nc1ccc(Cl)c(Cl)c1 | 45% (active)
Cc1ccc2c(=O)cc(C(=O)Nc3ccc(S(=O)(=O)N(C)Cc4ccccc4)cc3)oc2c1C | 92%
Cc1ccc(NC(=O)C(Cc2ccccc2)n2cccc2)cc1C (centres undefined) | 28% (active)

Structure (SMILES) | survival
COc1cc2c(cc1NC(=O)COc1cc(C)cc(C)c1)oc1ccccc12 | 59%
N#Cc1nc(-c2ccc(COc3ccccc3)o2)oc1NCc1cccnc1 | 44% (active)
CCOc1ccccc1NC(=O)CN1C=NS(=O)(=O)c2ccccc21 | 72%
Cc1ccc(S(=O)(=O)CCC(=O)Nc2ccc(Br)cc2C)cc1 | 85%
Cc1ccc(Cl)cc1NC(=O)C1CCCN(S(=O)(=O)c2c(C)noc2/C=C/N(C)C)C1 (centres undefined) | 51%
CCOc1ccccc1CNC(=O)CC(C)n1ccc(C)n1 (centres undefined) | 77%
Cc1ccc2cc(CN(CC3CCCO3)C(=O)C3CCC3)c3nnnn3c2c1 (centres undefined) | 95%
CCCCN(CCCNC(=O)c1cc(Nc2ccc(OC)cc2OC)nc2ccccc12)Cc1ccccc1 | 99%
COc1c(Cl)cc(Cl)cc1/C=C(\C#N)c1nc(-c2ccc(Cl)cc2)cs1 | 122%
CC1CCN(S(=O)(=O)c2ccc3c(c2)oc(=O)n3CC(=O)NCc2ccc(F)cc2)CC1 | 111%
CCOC(=O)c1noc2ncn(Cc3cccc(C#N)c3)c(=O)c12 | 130%
CCOc1ccc(CCNC(=O)Cn2nc(C)c3c(C)n(-c4ccccc4)nc3c2=O)cc1OCC | 25% (active)
Cc1ccc(CNC(=O)c2cc3c(s2)-c2c(C)cccc2OC3)cc1 | 68%
COc1cc(OC)c(NC(=O)C(NS(=O)(=O)c2cccc3nsnc23)c2ccccc2)cc1Cl (centres undefined) | 60%
CCOC(=O)N1CCC(NC(=O)c2cnn(-c3cccc(C)c3)c2-n2cccc2)CC1 | 85%
COC(=O)c1c(NC(=O)CCCOc2cccc(C)c2)sc2c1C(C(=O)OC)CC2 (centres undefined) | 0% (active)
Cc1ccc(C(=O)Nc2cccc3cccnc23)cc1Cl | 72%
Cc1cccc(C)c1NC(=O)CSc1nc2ncccc2o1 | 79%
Cc1ccc(C)c(-c2ccc(=O)n(C(C)C(=O)Nc3ccccc3C(F)(F)F)n2)c1 (centres undefined) | 41% (active)
CCOC(=O)c1cc(S(=O)(=O)N2CCN(c3ccccc3OC)CC2)[nH]n1 | 122%
Cc1ccc(-n2ncc3c(Nc4ccc(Oc5ccccc5)cc4)ncnc32)cc1 | 68%
CCOc1ccccc1CNC(=O)CCCn1nc(C)c2sc3ccccc3c2c1=O | 85%
